Measured values as given in PubChem BioAssay AID651699 (Sanford-Burnham Center for Chemical Genomics, 2012).
Screen size: about 360,000 compounds; about 2,100 (0.58%) were called active. The full list was thinned out, with actives kept by preference. Unmarked numbers belong to inactive results. Cut-off read from the data, not from the text of the source: active = inhibition above about 36%; inactive = the rest.

Molecular target: NEDD8-conjugating enzyme Ubc12 (Homo sapiens) + NEDD8-activating enzyme E1 regulatory subunit (Homo sapiens) (UniProt P61081+Q13564)
Sequence (P61081 whole entry, looked up): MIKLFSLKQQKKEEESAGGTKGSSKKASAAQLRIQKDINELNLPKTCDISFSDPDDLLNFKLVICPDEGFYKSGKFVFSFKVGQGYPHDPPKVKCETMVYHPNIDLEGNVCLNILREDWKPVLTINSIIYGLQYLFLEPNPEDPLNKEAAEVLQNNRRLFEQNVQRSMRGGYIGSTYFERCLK
Sequence (Q13564 whole entry, looked up): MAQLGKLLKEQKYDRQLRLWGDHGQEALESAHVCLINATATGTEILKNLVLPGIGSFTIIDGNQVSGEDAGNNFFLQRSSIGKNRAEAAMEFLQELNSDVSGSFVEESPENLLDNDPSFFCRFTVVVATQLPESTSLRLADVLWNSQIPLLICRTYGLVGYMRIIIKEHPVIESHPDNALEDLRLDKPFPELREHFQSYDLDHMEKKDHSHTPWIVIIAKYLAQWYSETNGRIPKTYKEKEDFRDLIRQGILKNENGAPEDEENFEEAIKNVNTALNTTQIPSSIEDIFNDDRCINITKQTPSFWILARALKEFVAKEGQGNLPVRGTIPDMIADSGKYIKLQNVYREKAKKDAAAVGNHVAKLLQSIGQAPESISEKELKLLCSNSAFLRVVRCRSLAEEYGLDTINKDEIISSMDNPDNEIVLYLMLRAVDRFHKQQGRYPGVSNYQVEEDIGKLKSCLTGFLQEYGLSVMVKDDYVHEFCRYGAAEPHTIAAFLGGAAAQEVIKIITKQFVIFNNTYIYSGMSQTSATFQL
Test: NEDD8 transfer onto cullin, blockade – biochemical, TR-FRET, uHTS, NAE and Ubc12, primary screen (AID 651699)
Conditions: TR-FRET cullin neddylation, at 25 µM, hits give high values

Structure (SMILES) | inhibition
COC(=O)C1=CN(c2ccc(F)c(F)c2)C=C(C(=O)OC)C1c1ccc([N+](=O)[O-])cc1 | -12.5%
COc1cc(/C(=C/c2ccccc2)c2ccccc2)c2c(c1)oc1ccccc12 | 49.4% (active)
CC(C)c1cc(C(=O)N/N=C/c2ccoc2)c(O)c(C(C)C)c1 | 49.1% (active)
CC(C)(C)c1cc2cccnc2n1Cc1ccccc1 | 24.2%
Cc1ccc(O)c(/C=N/NC(=O)COc2ccc3c(C)cc(=O)oc3c2)c1 | 17%
O=c1cc(CN2CCN(c3cccc(Cl)c3)CC2)c2cc3c(cc2o1)CCCC3 | -45.2%
O=C1Nc2ccc([N+](=O)[O-])cc2C1=Nc1cccc(CO)c1 | -19.4%
CCOc1ccc2nc(NCCNC(=O)C(C)(C)C)c(C)cc2c1 | 42.5% (active)
COc1ccc(C(=O)NC(C)c2nccs2)cc1OC1CCN(C(C)C)CC1 (stereo not given) | -0.68%
COc1ccccc1N1CCN(C(=O)C(=O)N/N=C/c2ccccc2F)CC1 | -4.11%
CC(=O)NC1CCN(CC(=O)Nc2nccs2)CC1 | -3.21%
CCCCCN(C(=O)NC(=O)Nc1ccccc1C)S(C)(=O)=O | -3.04%
COc1ccc2c(c1OC)C(=O)N(c1ccc(O)cc1)C2 | 14.7%
COc1ccc(C2CC(c3cccs3)=NN2C(=O)COC(=O)c2cc3ccccc3cc2O)cc1OC (stereo not given) | 0.97%
COCCNC(=S)N1CCN(C)CC1 | 2.77%
Cc1ccc(S(=O)(=O)NNC(=O)Nc2cccc3ccccc23)cc1 | -0.11%
CSCCC(NC(=O)c1ccc(Cl)cc1Cl)C(=O)NNC(=O)c1csc(N2CCOCC2)n1 (stereo not given) | 31%
CC1CCN(C(=O)CN(c2ccc(Oc3ccccc3)cc2)S(C)(=O)=O)CC1 | 0.77%
CC1(C)CC(=O)C2=C(C1)Nc1cc(C(=O)c3ccccc3)ccc1NC2c1ccccn1 (stereo not given) | 24.5%
CCC(C)c1ccc(NC(=O)COC(=O)C2CCCC2)cc1 (stereo not given) | -5.48%
COCCNC(=O)CN(Cc1ccco1)C(=O)CCC(=O)Nc1nccs1 | 0.84%
COc1ccc(-n2cc(CN(C)Cc3n[nH]c(=O)[nH]3)c(-c3cccc(F)c3)n2)cc1 | 47.7% (active)

Structure (SMILES) | inhibition
C=CCC(CC=C)(C(N)=O)c1ccccc1 | -5.36%
O=C1c2cccc3cccc(c23)N1CN1CCN(c2ccccn2)CC1 | 38.1% (active)
Cc1ccc(/C=C2\CCn3c2nc2cc(C(=O)O)ccc2c3=O)c(C)c1 | 31.9%
CC1CCCCC1NC(=O)Cn1cnc2c1c(=O)n(C)c(=O)n2C (stereo not given) | 5.44%
O=C(Nc1c(-c2ccccc2)nc2c(Br)cc(Br)cn12)c1ccco1 | -168%
COc1ccc2c(c1)C(C)=CC(C)(C)N2C(=O)CNCc1ccc2c(c1)OCO2 | -2.09%
Cc1ccc(-c2cc(C(=O)N/N=C/C=C/c3ccccc3)n[nH]2)o1 | -6.17%
COc1ccc2[nH]c(=O)c(CNc3ccc(C)c(C)c3)cc2c1 | 23.5%
Cn1c(N2CCOCC2)c(C=O)c2ccccc21 | 13.5%
O=C(Cn1cc(/C=N/NC(=O)c2cccc(C(F)(F)F)c2)c2ccccc21)Nc1ccc(F)cc1 | 44% (active)
C=CCn1c(COc2ccccc2C)nnc1SCC(=O)O | -1.87%
CC(C)CC1(C)NC(=O)N(CC(=O)Nc2ccc3c(c2)OCCO3)C1=O (stereo not given) | -8.52%
O=C(NNC(=S)NC1CC2CCC1C2)c1ccc(Cl)cc1 (stereo not given) | 62.7% (active)
CCOc1cc(C(=O)Nc2ccc(S(=O)(=O)Nc3cnc4ccccc4n3)cc2)cc(OCC)c1OCC | 6.73%
COc1cccc(NC(=O)CN(C)C(=O)c2cc(Cl)nc3ccccc23)c1 | -0.49%
CCOc1ccc(NS(=O)(=O)c2ccc(C)c(C(N)=O)c2)cc1 | -4.92%
NC(=O)Cn1cc(/C=N\NS(=O)(=O)c2ccccc2)c2ccccc21 | -17.8%
O=C(NCc1cccc(Cl)c1)C1CCC(=O)N(C2CC2)C1 (stereo not given) | -4.68%
CC(C)C[C@H]1CNC(=O)C(=O)N1C[C@@H]1CCCN1C[C@H](Cc1ccccc1)N1C[C@H](CC(C)C)N(CC2CCCCCC2)C(=O)C1=O | 7.12%
CCOC(=O)c1cc(C)sc1NC(=O)C1CCC1 | -7.86%
Cc1ccc(NN=Nc2nc3c([nH]2)c(=O)n(C)c(=O)n3C)cc1 | 1.85%
COc1cccc(/C=C/C(=O)OCC(=O)N2CCCc3ccccc32)c1 | 40.6% (active)

Structure (SMILES) | inhibition
CCOc1ccc2[nH]c(C(=O)N/N=C/c3cccc(OC)c3OC)cc2c1 | 45.1% (active)
CCOC(=O)[C@]12CCC=C1N(Cc1ccco1)C(=O)[C@H](CC(=O)NCc1cccc(C(F)(F)F)c1)C2 | 5.67%
Cc1cc(=O)[nH]c(SCc2ccc(Cl)cc2)n1 | -1.58%
CCN1CCCC1CNc1ncnc2c1[nH]c1ccc(F)cc12 (stereo not given) | 37% (active)
O=C(OCc1ccccc1)N1CCC2CC1c1cc(N3CCN(S(=O)(=O)c4cc(Cl)cc(Cl)c4)CC3)ccc12 (stereo not given) | 19.3%
CCN1CCCC1Cn1cnc2c([nH]c3cc(OC)ccc32)c1=O (stereo not given) | 1.83%
O=C(N/N=C/c1ccoc1)c1ccc(Cl)cc1Cl | 1.29%
O=C(NCc1cccc(C(F)(F)F)c1)c1ccc2sc(COCCO)nc2c1 | 3.36%
Oc1cccc(C2c3[nH]c4ccccc4c3CCN2Cc2cnn(-c3ccccc3)c2)c1 (stereo not given) | 25.4%
O=C1c2cccc(OCC(=O)N3N=C(c4cccs4)CC3c3ccc(F)cc3)c2CCN1Cc1ccccc1 (stereo not given) | -25.8%
O=C(CSc1ccc(/C=N/NC(=O)c2cccc(F)c2)o1)Nc1ccccc1 | -3.46%
CCN(CC)C(=O)C1=C(C)N(Cc2ccc(C(C)(C)C)cc2)C(=O)C(CC(=O)NCc2cccc3ccccc23)C1 (stereo not given) | -9.92%
COc1cc(C2/C(=C(\O)c3ccc4c(c3)CC(C)O4)C(=O)C(=O)N2c2nnc(C)s2)cc(OC)c1OC (stereo not given) | -20.5%
Cc1ccc(NC(=O)CC2C(=O)N(Cc3ccccc3)C(=S)N2NC(=O)c2cccc(F)c2)c(C)c1 (stereo not given) | 2.05%
COc1ccc(-c2c(C#Cc3ccsc3)c3cc(-c4ccc(CN5CCOCC5)cc4)ccc3n2C)cc1 | 22.8%
Cc1cc(N)n2nc(-c3ccc(C(C)(C)C)cc3)cc2n1 | 40.5% (active)
Cc1c(C2=CCN(S(=O)(=O)c3ccc(Cl)cc3)CC2)c2ccccc2n1C | -207%
C[N+](C)(C)CCNC(=O)c1cc[n+](Cc2ccccc2)c(/C=N/O)c1 | -22.5%
O=C(CNC(=O)c1ccc(Br)o1)NCC1CCCO1 (stereo not given) | 10.6%
O=C(CCl)NNc1cccc(Cl)n1 | 3.4%
O=C(c1ccc(Cl)cc1)N1N=C(c2ccccn2)CC1(O)C(F)(F)F (stereo not given) | 46% (active)
